Measured values: PubChem BioAssay (NCI)
About 83,000 compounds went through this panel and 20% of them were active in at least one assay; those are over-represented in the sample as a whole.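 Values shown are percent growth following 48 h exposure of cells in 96-well plates to a single concentration of compound; below 10 was considered active.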 Values without a mark were called inactive. Calls of active or inactive are those of the source.

The molecules below were run on HOP-62 NSCLC (assay: NCI-60 one-dose screen, 48 h (100 = growth as untreated, 0 = no growth, -100 = all killed)). Conditions: 10 µM.

| SMILES | growth |
| --- | --- |
| COc1ccc(N2N=C(c3ccc4c(c3)OCCO4)CC2c2cccc(NC(=O)CCCNS(=O)(=O)c3ccc(F)cc3)c2)cc1 (configuration not stated) | 89.6% |
| COc1cc(/C=N/NC(=O)c2ccc3nc(-c4ccc(Cl)cc4)[nH]c3c2)cc(OC)c1OC | -77.5% (active) |
| O=C(N=Nc1c(O)[nH]c2ccc(Br)cc12)c1ccc2nc(-c3ccccc3)[nH]c2c1 | -61.9% (active) |
| COc1ccccc1[C@H]1C(C(=O)c2ccc(Cl)cc2)C2(N[C@@H]1c1ccccc1)C(=O)Nc1ccc(Cl)cc12 (some centres not stated) | 26% |
| O=c1cc(-c2ccccc2)oc2cc(OCCCNCc3ccccc3)cc(O)c12 | 21.3% |
| O=C1Nc2cc(-c3ccc(NC(=O)c4cccs4)cc3)ccc2/C1=C/c1ccc[nH]1 | 98.3% |
| O=C(c1ccc(O)cc1)C1[C@H](c2ccc(Br)cc2)[C@@H](c2ccccc2)NC12C(=O)Nc1ccccc12 (some centres not stated) | 39.4% |
| C=C1CCC2C3(C)COC(c4ccccc4F)OC3CCC2(C)C1C/C=C1/C(=O)OCC1O (configuration not stated) | -41.7% (active) |
| C=C1CCC2C3(C)COC(c4c(F)cccc4F)OC3CCC2(C)C1C/C=C1/C(=O)OCC1O (configuration not stated) | -13.7% (active) |
| COc1cccc(/C=C2\N=C(C)N(CCc3ccc(S(N)(=O)=O)cc3)C2=O)c1 | 93.5% |
| C=C1CCC2C3(C)COC(c4cccc(F)c4)OC3CCC2(C)C1CC(O)C1=CCOC1=O (configuration not stated) | 88.7% |
| Cn1cc(-c2cc(N)n3nc(-c4c[nH]c5ccc(Br)cc45)cc3n2)c2cccnc21 | -89.6% (active) |
